Most compounds without a hit are left out; they make up all but 9.2% or so of the library.
NPC1 prom act – qHTS Assay for NPC1 Promoter Activators; Potency, µM (top dose mostly 9.22 µM), for the others: top-dose activation, most hits filed as activators; 320,000 tested, 2.4% active; Huh7 NPC1 promoter luciferase reporter, 24 h; further: % of control where 0% means no effect; nearly all actives have a fitted effect of over 60% in size
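NPC1 promoter–luciferase Huh7 cells; 24 h compound; luminescence.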
FLuc counter – qHTS profiling assay for firefly luciferase inhibitor/activator using purifed enzyme and Km concentrations of substrates (counterscreen for miR-21 project); Luciferin 4-monooxygenase (Photinus pyralis), P08659; purified FLuc, Km substrates, luminescence inhibition; Potency, µM (doses to about 57.5 µM), for inactives: at the highest dose activity change, negative = inhibition, actives largely listed as inhibitors; 360,000 tested, 6.9% active;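 further: plate controls were vehicle for no effect and reference inhibitor for full effect; nearly all actives have a fitted effect of over 55% in size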
Target sequence (P08659 whole entry, looked up): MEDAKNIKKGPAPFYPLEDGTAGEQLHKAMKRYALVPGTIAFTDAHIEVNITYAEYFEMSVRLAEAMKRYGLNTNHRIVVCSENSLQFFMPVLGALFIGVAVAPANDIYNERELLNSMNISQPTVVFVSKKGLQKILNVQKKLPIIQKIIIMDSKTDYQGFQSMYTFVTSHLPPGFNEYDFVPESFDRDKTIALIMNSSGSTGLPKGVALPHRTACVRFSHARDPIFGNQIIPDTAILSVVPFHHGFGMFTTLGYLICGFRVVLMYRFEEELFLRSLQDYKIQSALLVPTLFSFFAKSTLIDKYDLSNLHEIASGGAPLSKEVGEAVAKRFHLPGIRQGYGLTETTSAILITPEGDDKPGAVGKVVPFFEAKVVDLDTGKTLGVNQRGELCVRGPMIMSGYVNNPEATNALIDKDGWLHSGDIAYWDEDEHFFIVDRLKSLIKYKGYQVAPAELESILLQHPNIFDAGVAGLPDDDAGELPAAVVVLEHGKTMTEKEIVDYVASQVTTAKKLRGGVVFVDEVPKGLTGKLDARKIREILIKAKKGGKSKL
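Purified P. pyralis luciferase, 10 nM final, with Km-level 10 uM D-luciferin and 10 uM ATP in 50 mM Tris acetate pH 7.5, 10 mM Mg acetate, 0.01% Tween-20, 0.05% BSA; 6-point qHTS titration about 60 µM downward; luminescence read.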
ELG1 genotoxic – qHTS screen for small molecules that induce genotoxicity in human embryonic kidney (HEK293T) cells expressing luciferase-tagged ELG1. HEK293T ELG1-luciferase reporter, luminescence, 16 h. 330,000 tested, 1.3% active. Potency, µM (series often up to 46 µM), without a hit: top-dose activity change, positive = activation, most hits filed as activators; further: % of control where 0% means no effect; nearly all actives have a fitted effect of over 60% in size
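Reporter readout depends on ELG1 protein level, which increases with genetic stress. After 16 hr compound exposure at 37 °C, luciferase activity was quantified using ONE-Glo.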
ELG1 repair inh – qHTS screen for small molecules that inhibit ELG1-dependent DNA repair in human embryonic kidney (HEK293T) cells expressing luciferase-tagged ELG1; HEK293T ELG1-luciferase reporter, luminescence, 16 h; DNA damage induced by 5-fluorouridine; 330,000 tested, 2.3% active; Potency, µM (series often up to 46.1 µM), for the others: at the highest dose activity change, negative = inhibition, hits mostly inhibitors; further: on the % scale 0 is the no-effect control and ±100 the full control effect; nearly all actives have a fitted effect of over 55% in size
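Cells (2,000 per well) received 5-fluorouridine plus test compound or DMSO and were incubated 16 hr at 37 °C, 5% CO2. Luciferase activity was read by luminescence 30 min after ONE-Glo addition; signal suppression marked inhibition of damage-induced ELG1 function.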
SMN2 splice enh – qHTS Assay for Enhancers of SMN2 Splice Variant Expression; HEK293 SMN2-luciferase splicing reporter, luminescence, 30-36 h; 210,000 tested, 2.8% active; Potency, µM (top dose mostly 46.1 µM), for the others: top-dose activity change, positive = activation, usual class: activators; AID 1458, 2008; further: % of control where 0% means no effect; nearly all actives have a fitted effect of over 55% in size
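HEK293 cells carry an SMN2 minigene-luciferase reporter in which exon 7 inclusion puts luciferase in frame. Cells were seeded at 2000 cells/well, attached for 10-12 hours, then exposed to compounds for 30-36 hours at 37C before ONE-Glo luminescence.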
Rab9 promoter act – qHTS Assay for Rab9 Promoter Activators | 320,000 tested, 2.8% active | Huh7 Rab9 promoter-luciferase reporter, luminescence, 24 h | Potency, µM (highest dose often 9.22 µM), without a hit: at the top dose activation, negative = inhibition, most hits filed as activators; further: % of control where 0% means no effect; nearly all actives have a fitted effect of over 60% in size
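Luminescence from Amplite-detected luciferase (10 minutes, ambient) reports Rab9 promoter activation. Before that, stable Rab9-luciferase Huh7 cells (1500/well, reduced-serum OP-MEM I plus 10% FBS) were exposed to compound for 24 hours at 37C.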
Numbers without * were called inactive; ? = inconclusive; nt = not tested or not shown. The call rests on the fitted dose curve; in most records, active means well fitted curve in the direction sought with a large enough effect; inconclusive means small, poorly fitted or top-dose-only effect, or another doubt; inactive means no such curve, though single readings can be large; an effect the other way counts as inactive or inconclusive. Potency means the concentration at half of the fitted maximal effect.

SMILES	NPC1 prom act	FLuc counter	ELG1 genotoxic	ELG1 repair inh	SMN2 splice enh	Rab9 promoter act
CCc1ccc(NC(=O)c2cccc(NC3=NC4CS(=O)(=O)CC4S3)c2)cc1 (stereo not given)	-0.4%	13.5µM*	9.0%	23.4%	nt	8.3%
O=C(c1ccc2c(=O)n3c(nc2c1)CCC3)N1CCCSC1=Nc1ccccc1	-2.9%	4.4%	7.1%	?	nt	0.1%
CCC(=O)c1ccc(N2CCCCCC2)c(F)c1	28.0%	21.3µM*	?	?	10.1%	21.8%
COc1ccc(C2C(C#N)=C(N)Oc3cc4c(cc32)OCO4)cc1 (stereo not given)	-1.4%	0.2%	-5.0%	?	22.8%	0.8%
Cc1cccc(-n2ncc3c(NCc4cccnc4)ncnc32)c1	3.98µM*	8.49µM*	?	?	nt	2.51µM*
CCOc1ccc(-c2nc(CSCC(=O)NCc3ccco3)c(C)o2)cc1	-3.6%	12µM*	15.0%	7.31µM*	-64.6%	-7.4%
CC(C)c1ccc(O)c(NC(=O)c2ncn[nH]2)c1	-5.0%	?	-1.3%	23.7%	-14.4%	17.9%
COc1cccc(C(=O)Nc2nc(-c3nnn(-c4cccc(Cl)c4C)c3C)ns2)c1	nt	12µM*	nt	nt	nt	nt
Clc1cccc(C2Nc3cccc4cccc(c34)N2)c1	13.4%	?	-2.0%	-5.0%	nt	8.1%
COc1ccc(Nc2nc3ccccc3c(=O)s2)c(OC)c1	-0.3%	3.9%	1.6%	9.5%	5.9%	3.4%
COC(=O)c1cccc(NC(=O)c2ccc3c(c2)C(=O)N(C(C)(C)C)C3=O)c1	?	2.69µM*	2.1%	0.2%	nt	?
CCC(C)Cn1c(/C=C/c2ccccc2)nc2ccccc21 (stereo not given)	nt	6.75µM*	nt	nt	22.7%	nt
Cc1noc(NS(=O)(=O)c2ccc(N/C=C/C(=O)c3ccc4c(c3)OCO4)cc2)c1C	16.7%	10.7µM*	11.6%	20.4%	5.1%	5.4%
O=C(O)c1cc(N/N=C/C=C/c2ccccc2)ccc1Cl	0.398µM*	7.57µM*	9.2µM*	?	10µM*	0.355µM*
COc1cccc(NC(=O)N2CCC(NC(=O)C(Cc3ccccc3F)NC(C)=O)CC2)c1 (stereo not given)	1.6%	-0.3%	-1.1%	0.5%	nt	3.7%
CCc1ccc(NC(=O)Cc2ccc(NC3=NC4CS(=O)(=O)CC4S3)cc2)cc1 (stereo not given)	0.4%	?	8.0%	7.1%	nt	11.9%
CCc1ccc(/C=C(\C)C(=O)c2c(C)cc(C)[nH]c2=O)cc1	2.3%	-3.6%	-11.5%	?	-84.8%	13.2%
Cn1nnnc1SCc1nc2ccccc2s1	20.3%	?	13.5%	?	?	?
Cc1ccc(NC(=O)Nc2ccccc2)cc1[N+](=O)[O-]	?	8.49µM*	-1.2%	?	12.6µM*	?
CC(=O)c1cccc(NC(=O)c2ccc(N(C)S(=O)(=O)c3ccc(C)cc3)cc2)c1	1.0%	-2.7%	-16.7%	16.4µM*	nt	3.8%
Cc1ccc(S(=O)(=O)N2CCOCC2)cc1C(=O)NCc1ccccn1	0.6%	3.2%	2.8%	4.4%	nt	0.1%
CCc1ccc2oc(C(=O)NCc3ccc(S(N)(=O)=O)cc3)c(C)c2c1	14.4%	3.9%	?	10.9%	-7.1%	21.2%
Cc1cccc2c1[nH]c1nc(N/N=C\c3ccco3)nnc12	10.9%	-11.7%	3.3%	12.8%	-1.0%	13.7%
CC(=O)Nc1ccc(C)c([N+](=O)[O-])c1	-6.4%	-2.1%	2.6%	-0.8%	nt	-7.3%
Cc1nn(Cc2ccc(Cl)c(Cl)c2)c(C)c1NC(=O)c1cc(CC(C)C)on1	-5.1%	1.3%	?	?	-69.6%	-3.1%
SMILES	NPC1 prom act	FLuc counter	ELG1 genotoxic	ELG1 repair inh	SMN2 splice enh	Rab9 promoter act
COc1ccc2cc(CCNC(=O)c3cccs3)c(=O)[nH]c2c1	2.82µM*	10.7µM*	?	?	6.31µM*	2µM*
COc1ccc(/C=N/N=C(\N)c2nonc2N)cc1	0.631µM*	2.13µM*	0.731µM*	?	4.47µM*	0.398µM*
O=C(Nc1ccc(Cl)c([N+](=O)[O-])c1)Nc1nc2ccccc2s1	18.2%	?	-4.6%	?	nt	17.4%
COC(=O)c1cccc(COC(=O)c2ccc(N(C)C)cc2)c1	25.4%	?	3.4%	?	?	?
CCCCOc1ccc(OC(=O)c2sc3ncn(Cc4cccc(F)c4)c(=O)c3c2C)cc1	nt	1.6%	nt	nt	nt	nt
Cc1ccc(-c2noc(-c3nnn(CC(=O)Nc4cc(C)cc(C)c4)c3N)n2)cc1	nt	-7.4%	nt	nt	nt	nt
Cc1nn(-c2ccccc2)c(Cl)c1/C=N/NC(=O)C1COc2ccccc2O1 (stereo not given)	-1.7%	7.57µM*	2.7%	-28.2%	-0.4%	-1.2%
O=C(NC(=O)c1ccc(F)cc1F)Nc1ccc(Cl)cc1	?	-10.1%	13.3%	?	nt	2.24µM*
CC1Cc2cc(S(=O)(=O)N3CCC(C(=O)N4CCN(c5ccccc5F)CC4)CC3)ccc2N1C(=O)C1CC1 (stereo not given)	-5.1%	2.1%	-13.9%	?	nt	-4.0%
Oc1ccccc1C(Nc1nccs1)c1ccc2cccnc2c1O (stereo not given)	-31.5%	0.5%	7.1%	3.66µM*	nt	-40.6%
O=C(Cc1ccccc1F)Nc1ccc2c(c1)CCC2	2µM*	7.57µM*	14.6µM*	?	nt	3.16µM*
O=C(/C=C/c1cccs1)N1CCc2ccccc21	3.98µM*	0.477µM*	1.84µM*	?	2.82µM*	3.98µM*
CCc1ccc(OCC(=O)NNC(=S)NC(=O)C2CC2)c(Br)c1	-1.0%	9.53µM*	?	-3.0%	nt	-1.6%
COCCCN1C(=O)c2ccc(C(=O)Nc3ccccc3OC)cc2C1=O	-1.7%	-11.2%	2.8%	-1.6%	19.8%	-1.0%

Screening results from PubChem BioAssay.
